Data as given in PubChem BioAssay (NCI).
Compounds without any hit were thinned out: in the full panel of roughly 79,000, 15% have a hit. Active and inactive are the calls of the source. Rule as the data show it: active = growth inhibition above about 70%; inactive = the rest.

Legend:
[1] = NCI Yeast Anticancer Drug Screen. Data for the wt1 strain (AID 149);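 also: 0% = growth of vehicle-treated wt1 cultures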; conditions: S. cerevisiae wt1 strain (SPY 50644) growth inhibition, active compounds read high
Method in brief: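 Each compound is tested on wt1 yeast and the loss of growth versus vehicle gives the inhibition value.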

[2] = NCI Yeast Anticancer Drug Screen. Data for the rad50EPP+ strain (AID 151);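 also: 0% = growth of vehicle-treated control cultures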; conditions: S. cerevisiae rad50 mutant strain, active compounds read high
Method in brief: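 Measured: growth inhibition of rad50EPP+ yeast. Reference: vehicle-treated controls. Screen uses strains with defined genetic alterations in DNA damage repair or cell cycle control.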

[3] = NCI Yeast Anticancer Drug Screen. Data for the mgt1 strain (AID 153); conditions: S. cerevisiae mgt1 mutant growth inhibition, active compounds read high
Method in brief: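 Compounds were applied to mgt1 mutant yeast, and growth was then compared against vehicle-treated control cultures to give percent inhibition.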

[4] = NCI Yeast Anticancer Drug Screen. Data for the rad50 strain (AID 155);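 also: 0% = growth of vehicle-only cultures of the same strain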; conditions: S. cerevisiae rad50 strain growth inhibition, active compounds read high
Method in brief: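 Vehicle-treated cultures provide the reference for the growth inhibition reported for compound-exposed, repair-deficient yeast.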

[5] = NCI Yeast Anticancer Drug Screen. Data for the mec2-1 strain (AID 157); conditions: S. cerevisiae mec2-1 strain, active compounds read high
Method in brief: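 Compounds were applied to mec2-1 yeast cells. Their growth was then compared with that of vehicle-treated cultures to give growth inhibition.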

[6] = NCI Yeast Anticancer Drug Screen. Data for the rad14 strain (AID 159);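 also: 0% = growth of vehicle-treated control cultures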; conditions: S. cerevisiae rad14 strain growth inhibition, active compounds read high
Method in brief: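 Inhibition of growth is reported for a repair-deficient yeast mutant following compound treatment, calculated relative to cultures that received vehicle.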

[7] = NCI Yeast Anticancer Drug Screen. Data for the sgs1 mgt1 strain (AID 161);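 also: 0% = growth of cultures given vehicle only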; conditions: S. cerevisiae sgs1 mgt1 strain, active compounds read high
Method in brief: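 Yeast cells carrying a defined DNA-repair defect were exposed to test compounds. Growth inhibition was measured relative to vehicle-treated controls.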

[8] = NCI Yeast Anticancer Drug Screen. Data for the CLN2oe strain (AID 163);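 also: 0% = growth of vehicle-only control cultures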; conditions: S. cerevisiae CLN2oe strain, active compounds read high
Method in brief: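 Cells of an engineered yeast line with disturbed cell-cycle regulation are treated with compound. Inhibition of growth is then calculated relative to the vehicle-treated reference.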

[9] = NCI Yeast Anticancer Drug Screen. Data for the cln2 rad14 strain (AID 165);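 also: 0% = growth equal to vehicle treated cultures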; conditions: S. cerevisiae cln2 rad14 strain, active compounds read high
Method in brief: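 Strain: cln2 rad14 yeast, altered in cell cycle control and DNA damage repair. Read-out: growth inhibition vs vehicle.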

[10] = NCI Yeast Anticancer Drug Screen. Data for the bub3 strain (AID 167); conditions: S. cerevisiae bub3 mutant strain, active compounds read high
Method in brief: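 Mutant yeast screening strain plus compound; vehicle-treated cultures serve as the 0% inhibition reference.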

[11] = NCI Yeast Anticancer Drug Screen. Data for the wt2 strain (AID 169); conditions: S. cerevisiae wt2 strain growth inhibition, active compounds read high
Method in brief: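 Growth of compound-treated yeast is measured and expressed as inhibition relative to vehicle-only controls.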

[12] = NCI Yeast Anticancer Drug Screen. Data for the sgs1 strain (AID 173);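 also: 0% = growth of vehicle-only control cultures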; conditions: S. cerevisiae sgs1 mutant, active compounds read high
Method in brief: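 Strain with an altered DNA repair or cell cycle pathway exposed to compound. Growth then measured. Value = inhibition versus vehicle control.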

[13] = NCI Yeast Anticancer Drug Screen. Data for the mlh1 rad18 strain (AID 175); conditions: S. cerevisiae mlh1 rad18 strain growth inhibition, active compounds read high
Method in brief: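 A repair-deficient yeast strain is exposed to test compound, and growth is scored relative to vehicle-treated controls.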

[14] = NCI Yeast Anticancer Drug Screen. Data for the rad18 strain (AID 177); conditions: S. cerevisiae rad18 mutant growth inhibition, active compounds read high
Method in brief: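 DNA-repair-defective yeast; compound treatment; growth inhibition scored against vehicle.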

[15] = NCI Yeast Anticancer Drug Screen. Data for the mlh1 strain (AID 171);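 also: 0% = growth of vehicle-treated control cultures of the same strain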; conditions: S. cerevisiae mlh1 strain growth inhibition, active compounds read high
Method in brief: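 Test agents were incubated with yeast bearing a defined DNA damage repair or cell cycle control alteration; values are growth inhibition normalised to vehicle-treated cultures.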

[16] = at 5.0 µM (retest, dose inferred, filed as 0.5)
[17] = at 50.0 µM (retest, dose inferred, filed as 5.0)

Measured: growth inhibition

O=C1OC(c2ccc(Cl)cc2)Sc2ccccc21 (stereo unspecified)
inactive: [1]; at 1.2 µM 1% | [1]; at 3.7 µM 6% | [1]; at 11.0 µM 17% | [2]; at 1.2 µM 11% | [2]; at 3.7 µM 28% | [2]; at 11.0 µM 45% | [2]; at 33.0 µM 61% | [2]; at 100.0 µM 58% | [3]; at 1.2 µM 6% | [3]; at 3.7 µM 8% | [3]; at 11.0 µM 17% | [4]; at 1.2 µM 7% | [4]; at 3.7 µM 13% | [4]; [16] 5% | [4]; at 11.0 µM 62% | [5]; at 1.2 µM 9% | [5]; at 3.7 µM 17% | [5]; [16] -7% | [5]; at 11.0 µM 33% | [5]; [17] 35% | [6]; at 1.2 µM 7% | [6]; at 3.7 µM 11% | [6]; at 11.0 µM 25% | [7]; [16] 4% | [7]; [17] 52% | [8]; at 1.2 µM 9% | [8]; at 3.7 µM 13% | [8]; at 11.0 µM 27% | [9]; [16] -61% | [9]; [17] -14% | [9]; at 50.0 µM -26.9% | [10]; at 1.2 µM 11% | [10]; at 3.7 µM 15% | [10]; [16] 7% | [10]; at 11.0 µM 29% | [10]; [17] 46% | [11]; at 1.2 µM 6% | [11]; at 3.7 µM 6% | [11]; at 11.0 µM 31% | [12]; at 1.2 µM 2% | [12]; at 3.7 µM 11% | [12]; at 11.0 µM 37% | [13]; [16] 16% | [14]; at 1.2 µM 6% | [14]; at 3.7 µM 15% | [14]; at 11.0 µM 68%
active: [1]; at 33.0 µM 88% | [1]; at 100.0 µM 98% | [3]; at 33.0 µM 97% | [3]; at 100.0 µM 94% | [4]; at 33.0 µM 95% | [4]; [17] 88% | [4]; at 50.0 µM 83.8% | [4]; at 100.0 µM 92% | [5]; at 33.0 µM 96% | [5]; at 50.0 µM 86.5% | [5]; at 100.0 µM 98% | [6]; at 33.0 µM 98% | [6]; at 100.0 µM 98% | [7]; at 50.0 µM 85% | [8]; at 33.0 µM 97% | [8]; at 100.0 µM 97% | [10]; at 33.0 µM 96% | [10]; at 50.0 µM 93.9% | [10]; at 100.0 µM 97% | [11]; at 33.0 µM 84% | [11]; at 100.0 µM 98% | [12]; at 33.0 µM 96% | [12]; at 100.0 µM 97% | [13]; [17] 86% | [13]; at 50.0 µM 95% | [14]; at 33.0 µM 96% | [14]; at 100.0 µM 94%

CCCCCC(=O)C(C)(c1nc2n(c1O)/C(=N/C(=O)Nc1ccc(Cl)cc1)N=N2)c1nc2n(c1O)/C(=N/C(=O)Nc1ccc(Cl)cc1)N=N2
inactive: [1]; at 1.2 µM 3% | [1]; at 3.7 µM -4% | [1]; at 11.0 µM -3% | [1]; at 33.0 µM 1% | [1]; at 100.0 µM 18% | [2]; at 1.2 µM 8% | [2]; at 3.7 µM 16% | [2]; at 11.0 µM 32% | [2]; at 33.0 µM 60% | [3]; at 1.2 µM 2% | [3]; at 3.7 µM 4% | [3]; at 11.0 µM -5% | [3]; at 33.0 µM 9% | [3]; at 100.0 µM 57% | [4]; at 1.2 µM 6% | [4]; at 3.7 µM 0% | [4]; [16] -7% | [4]; at 11.0 µM 6% | [4]; at 33.0 µM 24% | [4]; [17] 14% | [4]; at 50.0 µM -11.6% | [4]; at 100.0 µM 44% | [5]; at 1.2 µM -3% | [5]; at 3.7 µM -1% | [5]; [16] 20% | [5]; at 11.0 µM 2% | [5]; at 33.0 µM 8% | [5]; [17] 41% | [5]; at 50.0 µM -11.2% | [5]; at 100.0 µM 30% | [6]; at 1.2 µM -1% | [6]; at 3.7 µM 2% | [6]; at 11.0 µM -2% | [6]; at 33.0 µM 4% | [6]; at 100.0 µM 50% | [7]; [16] 12% | [7]; [17] 64% | [7]; at 50.0 µM -5.1% | [8]; at 1.2 µM -5% | [8]; at 3.7 µM -8% | [8]; at 11.0 µM -5% | [8]; at 33.0 µM 2% | [8]; at 100.0 µM 27% | [9]; [16] -27% | [9]; [17] 3% | [9]; at 50.0 µM -23.3% | [10]; at 1.2 µM -6% | [10]; at 3.7 µM -9% | [10]; [16] -42% | [10]; at 11.0 µM -8% | [10]; at 33.0 µM -1% | [10]; [17] 38% | [10]; at 100.0 µM 20% | [11]; at 1.2 µM -1% | [11]; at 3.7 µM -1% | [11]; at 11.0 µM 4% | [11]; at 33.0 µM 19% | [11]; at 100.0 µM 45% | [15]; at 1.2 µM -4% | [15]; at 3.7 µM -1% | [15]; at 11.0 µM 6% | [15]; at 33.0 µM 22% | [15]; at 100.0 µM 59% | [12]; at 1.2 µM 2% | [12]; at 3.7 µM 1% | [12]; at 11.0 µM 6% | [12]; at 33.0 µM 25% | [12]; at 100.0 µM 54% | [13]; [16] -26% | [13]; [17] 55% | [13]; at 50.0 µM 7% | [14]; at 1.2 µM -1% | [14]; at 3.7 µM 7% | [14]; at 11.0 µM 9% | [14]; at 33.0 µM 21% | [14]; at 100.0 µM 51%
active: [2]; at 100.0 µM 79% | [10]; at 50.0 µM 98.2%
